Reference: the supplement of paper PMC6555819

Assays:
Experiment in all cases: PBM binding z-score (relative to random genomic background probes); higher = stronger binding; sequences stand for … in GC…GCGATTGACAGCGTAGAATGAAGG
[1] = tested on: FXR:RXRa (NR concentration 270 nM, RXRa partner concentration 90 nM)
Procedure, shortened: (§1)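 Random background probes are the reference for binding z-scores. These scores derive from regression-normalized fluorescence on custom Agilent 4×180K protein-binding microarrays incubated 1 h with ligand-free nuclear receptor dimers. Binding was detected with antibodies against each partner (one per run).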

[2] = tested on: LXRa:RXRa (NR concentration 270 nM, RXRa partner concentration 90 nM)
Procedure, shortened: as §1

[3] = tested on: LXRa homodimer (NR concentration 270 nM)
Procedure, shortened: as §1

[4] = tested on: LXRb:RXRa (NR concentration 270 nM, RXRa partner concentration 90 nM)
Procedure, shortened: as §1

[5] = tested on: LXRb homodimer (NR concentration 270 nM)
Procedure, shortened: as §1

[6] = tested on: PPARa:RXRa (NR concentration 270 nM, RXRa partner concentration 90 nM)
Procedure, shortened: as §1

[7] = tested on: PPARg:RXRa (NR concentration 180 nM, RXRa partner concentration 90 nM)
Procedure, shortened: as §1

[8] = tested on: PPARg:RXRa 270nM:90nM, anti-RXR (NR concentration 270 nM, RXRa partner concentration 90 nM)
Procedure, shortened: as §1

[9] = tested on: PPARg:RXRa 30nM:10nM, anti-RXR (NR concentration 30 nM, RXRa partner concentration 10 nM)
Procedure, shortened: as §1

[10] = tested on: PPARg:RXRa 90nM:30nM, anti-RXR (NR concentration 90 nM, RXRa partner concentration 30 nM)
Procedure, shortened: as §1

Sequence: AGAATGAGGTTATTAAGATGAGGGAATTGCGGTC
- PBM binding z-score [1]: 1.61
- PBM binding z-score [2]: 1.5
- PBM binding z-score [3]: 0.433
- PBM binding z-score [4]: 1.3
- PBM binding z-score [5]: 0.12
- PBM binding z-score [6]: 2.54
- PBM binding z-score [7]: 1.22
- PBM binding z-score [8]: 1.46
- PBM binding z-score [9]: 0.735
- PBM binding z-score [10]: 1.12

Sequence: ATATATAGGTTACATCCGGGTCATTCAGGCTATG
- PBM binding z-score [1]: 3.03
- PBM binding z-score [2]: 5.06
- PBM binding z-score [3]: 2.32
- PBM binding z-score [4]: 3.45
- PBM binding z-score [5]: 1.23
- PBM binding z-score [6]: 4.67
- PBM binding z-score [7]: 6.17
- PBM binding z-score [8]: 5.45
- PBM binding z-score [9]: 2.59
- PBM binding z-score [10]: 4.8

Sequence: ACTAGTTGGTCAGCTGAGGGCACACACAATTCGG
- PBM binding z-score [1]: 0.819
- PBM binding z-score [2]: 0.0659
- PBM binding z-score [3]: 0.172
- PBM binding z-score [4]: 0.183
- PBM binding z-score [5]: -0.0227
- PBM binding z-score [6]: 0.606
- PBM binding z-score [7]: 0.887
- PBM binding z-score [8]: 0.572
- PBM binding z-score [9]: 0.27
- PBM binding z-score [10]: 0.385

Sequence: CGAACTAGGTCACGGACAGTGAATCTCCGCACGC
- PBM binding z-score [1]: 4.87
- PBM binding z-score [2]: 3.34
- PBM binding z-score [3]: 0.231
- PBM binding z-score [4]: 2.64
- PBM binding z-score [5]: -0.137
- PBM binding z-score [6]: 5.68
- PBM binding z-score [7]: 9.36
- PBM binding z-score [8]: 7.68
- PBM binding z-score [9]: 5.94
- PBM binding z-score [10]: 7.84

Sequence: GTACCAAGTTGAATAGGTCGTTGATGAGTAGGCG
- PBM binding z-score [1]: 0.0295
- PBM binding z-score [2]: 0.289
- PBM binding z-score [3]: -0.317
- PBM binding z-score [4]: 0.163
- PBM binding z-score [5]: -0.262
- PBM binding z-score [6]: 0.893
- PBM binding z-score [7]: 0.208
- PBM binding z-score [8]: 0.125
- PBM binding z-score [9]: -0.197
- PBM binding z-score [10]: -0.278

Sequence: ATATGTAGGTTAGTTGGGGTCATTCAGACTAGGC
- PBM binding z-score [1]: 5
- PBM binding z-score [2]: 6.61
- PBM binding z-score [3]: 5.82
- PBM binding z-score [4]: 5.76
- PBM binding z-score [5]: 1.94
- PBM binding z-score [6]: 5.47
- PBM binding z-score [7]: 5.44
- PBM binding z-score [8]: 5.32
- PBM binding z-score [9]: 2.72
- PBM binding z-score [10]: 4.54

Sequence: CAAACTAGGTCAAAGGTCACAGTCGAGCCAACCA
- PBM binding z-score [1]: 8.05
- PBM binding z-score [2]: 6.81
- PBM binding z-score [3]: 4.49
- PBM binding z-score [4]: 7.06
- PBM binding z-score [5]: 2.03
- PBM binding z-score [6]: 7.83
- PBM binding z-score [7]: 13.8
- PBM binding z-score [8]: 11.1
- PBM binding z-score [9]: 13.2
- PBM binding z-score [10]: 13.2

Sequence: CCCACTGGGCCATCAGGTCATTGATATCAACGTT
- PBM binding z-score [1]: 1.16
- PBM binding z-score [2]: 1.11
- PBM binding z-score [3]: 1.5
- PBM binding z-score [4]: 1.63
- PBM binding z-score [5]: -0.17
- PBM binding z-score [6]: 2.74
- PBM binding z-score [7]: 2.87
- PBM binding z-score [8]: 3.57
- PBM binding z-score [9]: 1.18
- PBM binding z-score [10]: 2.86

Sequence: TCTGCTAGGTCAGTTGGTTAGCTAACGAGCTGCC
- PBM binding z-score [1]: 0.851
- PBM binding z-score [2]: 0.567
- PBM binding z-score [3]: -0.601
- PBM binding z-score [4]: 0.643
- PBM binding z-score [5]: 0.257
- PBM binding z-score [6]: 1.05
- PBM binding z-score [7]: 0.0463
- PBM binding z-score [8]: 1.19
- PBM binding z-score [9]: 1.17
- PBM binding z-score [10]: 1.34

Sequence: CCTCGGAGGACACAAGGTCAGAGCTGTCCGCTTT
- PBM binding z-score [1]: 1.95
- PBM binding z-score [2]: 2.18
- PBM binding z-score [3]: 0.422
- PBM binding z-score [4]: 1.25
- PBM binding z-score [5]: -0.693
- PBM binding z-score [6]: 2.17
- PBM binding z-score [7]: 0.424
- PBM binding z-score [8]: 1.15
- PBM binding z-score [9]: -0.626
- PBM binding z-score [10]: 0.468

Sequence: CGAACTAGGTCATTGACATGACAGTGAATAGTAA
- PBM binding z-score [1]: 5.2
- PBM binding z-score [2]: 3.24
- PBM binding z-score [3]: 0.582
- PBM binding z-score [4]: 2.31
- PBM binding z-score [5]: -0.197
- PBM binding z-score [6]: 4.88
- PBM binding z-score [7]: 7.61
- PBM binding z-score [8]: 6.52
- PBM binding z-score [9]: 3.97
- PBM binding z-score [10]: 6.29

Sequence: CCTTACGGGTCACTCCTGGTTATAGCATCGGAGT
- PBM binding z-score [1]: 4.24
- PBM binding z-score [2]: 5.52
- PBM binding z-score [3]: -0.0362
- PBM binding z-score [4]: 3.01
- PBM binding z-score [5]: 0.134
- PBM binding z-score [6]: 4.2
- PBM binding z-score [7]: 2.76
- PBM binding z-score [8]: 3.54
- PBM binding z-score [9]: 0.987
- PBM binding z-score [10]: 2.25
